The source made the active and inactive calls. Rule for the calls: active = hit-call score of the fitted dose curve at least 0.9, where 1 is the maximum; inactive = score below 0.9.
Assay: Tanguay_ZF_120hpf_AXIS: Oregon State University Tanguay Lab 120 Hour Post-fertilization zebrafish Assay for Axial Malformation (AID 2284398)
Procedure: Tanguay_ZF_120hpf is a whole embryo, multiplexed endpoint assay using zebrafish larvae exposed for 120 hours post fertilization on a 96-well plate.Tanguay_ZF_120hpf_AXIS is one of one assay component(s) measured or calculated from the Tanguay_ZF_120hpf assay. It is designed to make measurements of zebrafish development as detected with brightfield microscopy of developing zebrafish embryos.Data from the assay component Tanguay_ZF_120hpf_AXIS was analyzed into 1 assay endpoints. This assay endpoint, Tanguay_ZF_120hpf_AXIS, was analyzed in the positive analysis fitting direction relative to DMSO as the negative control and baseline of activity. Using a type of morphology reporter, gain-of-signal activity can be used to understand changes in developmentals as they relate to the whole embryo. To generalize the intended target to other relatable targets, this assay endpoint is annotated to the zebrafish development intended target family, where the subfamily is body axis morphogenesis.
Zebrafish husbandry: Tropical 5D wild-type adult zebrafish were housed in at an approximate density of 1000 per 100 gallon tank at the Sinnhuber Aquatic Research Laboratory, Oregon State University, Corvallis, OR. Each tank was kept at standard laboratory conditions of 28C on a 14-h light/10-h dark photoperiod in fish water consisting of reverse osmosis water supplemented with a commercially available salt (Instant Ocean). Spawning funnels were placed into the tanks the night prior, and embryos were collected and staged. To increase bioavailability, the chorion was enzymatically removed using pronase (63.6mg/ml, >/= 3.5U/mg, Sigma-Aldrich: P5147) at 4 hours post fertilization (hpf) using a custom automated dechorionator.Chemical exposures: Six hpf dechorionated embryos were placed 1 embryo per well in a 96-well plate prefilled with 90 ul of EM using automated embryo placement systems (AEPS). Ten microliters of each row of dilution plate 2 was added to 2 exposure plates. The final DMSO concentration used was 0.64% (vol/vol). Thirty-two embryos were also exposed to 5uM trimethyltin chloride (positive control). Plates were sealed to prevent evaporation and foil covered to reduce light exposure and kept in a 28C incubator. Embryos were statically exposed until 120 hpf. At 24 hpf, embryos were assessed for photomotor response using a custom photomotor response analysis tool (PRAT) and for developmental toxicity endpoints (MO24: mortality at 24 hpf, DP: developmental progression, SM: spontaneous movement, and NC: notochord distortion). At 120 hpf, locomotor activity was measured using Viewpoint Zebralab and assessed for 13 endpoints. Zebrafish acquisition and analysis program (ZAAP), a custom program designed to inventory, acquire, and manage zebrafish data, was used to collect developmental endpoints as either present or absent (i.e., binary responses were recorded). If mortality occurred for an embryo (at either 24 or 120 hpf), the non-mortality endpoints were not measured.

| SMILES | outcome | AC50 |
| --- | --- | --- |
| C=CC(F)(F)C(F)(F)C(F)(F)C(F)(F)C(F)(F)C(F)(F)C(F)(F)C(F)(F)C=C | inactive |  |
| FC(F)(F)C(F)(F)C(F)(F)C(F)(F)C(F)(F)CCI | inactive |  |
| O=C(O)C(F)(F)C(F)(F)F | inactive |  |
| O=C(CC(=O)C(F)(F)C(F)(F)F)C(F)(F)F | inactive |  |
| OCCCC(F)(F)C(F)(F)C(F)(F)F | inactive |  |
| O=S(=O)(OCC(F)F)C(F)(F)F | inactive |  |
| O=C(O)C=C(C(F)(F)F)C(F)(F)F | inactive |  |
| FC(F)(F)C(F)(F)CNCC(F)(F)C(F)(F)F | inactive |  |
| O=C(O)C(F)(F)C(F)(F)C(F)(F)C(F)(F)C(F)(F)C(F)(F)C(F)(F)C(F)(F)C(F)(F)C(F)F | inactive |  |
| FC(F)(F)C(F)(F)C(F)(F)C(F)(F)C(F)(F)C(F)(F)C(F)(F)I | inactive |  |
| O=S(=O)(OCCOC(F)(F)F)C(F)(F)F | inactive |  |
| O=C(O)C(F)(F)C(F)(F)C(F)F | inactive |  |
| O=C(O)C(F)(F)C(F)(F)C(F)(F)C(F)(F)C(F)(F)C(F)(F)C(F)(F)C(F)(F)Cl |  | 37.2 µM (active) |
| C=CC(=O)OCC(F)(F)C(F)(F)C(F)(F)C(F)(F)C(F)(F)C(F)(F)C(F)(F)F | inactive |  |
| O=S(=O)(O)C(F)(F)C(F)(F)C(F)(F)C(F)(F)C(F)(F)C(F)(F)C(F)(F)F |  | 49.5 µM (active) |
| FC(F)(F)C(F)(F)C(F)(F)C(F)(F)C(F)(F)C(F)(F)C(F)(F)Br | inactive |  |
| FC(F)(F)C(F)(F)C(F)(F)N(C(F)(F)C(F)(F)C(F)(F)F)C(F)(F)C(F)(F)C(F)(F)F | inactive |  |
| O=C(O)C(F)(F)C(F)(F)C(F)(F)C(F)(F)F | inactive |  |
| FC(F)(F)C(F)(F)C(F)(F)C(F)(F)CCI | inactive |  |
| FC(F)(F)C(F)(F)C(F)(F)C(F)(F)C(F)(F)C(F)(F)C(F)(F)C(F)(F)F | inactive |  |

| SMILES | outcome | AC50 |
| --- | --- | --- |
| OCC(F)(F)C(F)(F)C(F)(F)C(F)F | inactive |  |
| FC(F)(F)C(F)(F)C(F)(F)CI | inactive |  |
| CCCCCCCCC(F)(F)C(F)(F)C(F)(F)C(F)(F)C(F)(F)C(F)(F)F | inactive |  |
| O=C(O)C(F)(OC(F)(F)C(F)(OC(F)(F)C(F)(F)C(F)(F)F)C(F)(F)F)C(F)(F)F (stereo not given) | inactive |  |
| FC(F)(F)C(F)(F)C(F)(F)C(F)(F)C(F)(F)C(F)(F)CC1CO1 (stereo not given) | inactive |  |
| O=C(O)C(F)(F)C(F)(F)C(F)(F)C(F)(F)C(F)(F)C(F)(F)C(F)(F)C(F)(F)C(F)(F)C(F)(F)C(F)(F)C(F)(F)F | inactive |  |
| OCC(F)(F)C(F)(F)C(F)(F)C(F)(F)C(F)(F)C(F)(F)F | inactive |  |
| NC(=O)C(F)(F)C(F)(F)C(F)(F)C(F)(F)F | inactive |  |
| C=CC(=O)OCC(F)(F)C(F)(F)C(F)(F)C(F)(F)COC(=O)C=C | inactive |  |
| O=P(O)(O)OCCC(F)(F)C(F)(F)C(F)(F)C(F)(F)C(F)(F)C(F)(F)F | inactive |  |
| C=C(C)C(=O)OCC(F)(F)C(F)(F)C(F)(F)F | inactive |  |
| C=C(C)C(=O)OCC(F)(F)C(F)(F)C(F)(F)C(F)(F)C(F)(F)C(F)(F)C(F)(F)F | inactive |  |
| OCC(F)(F)C(F)(F)C(F)(F)C(F)(F)C(F)(F)C(F)F | inactive |  |
| COC(=O)CCC(F)(F)C(F)(F)C(F)(F)C(F)(F)F | inactive |  |
| N=C(N)C(F)(F)C(F)(F)C(F)(F)C(F)(F)C(F)(F)C(F)(F)C(F)(F)F | inactive |  |
| FC(F)(F)C(F)(F)C(F)(F)C(F)(F)C(F)(F)C(F)(F)C(F)(F)C(F)(F)CCS | inactive |  |
| Cc1ccc(S(=O)(=O)OCC(F)(F)C(F)(F)C(F)(F)C(F)(F)C(F)(F)C(F)F)cc1 | inactive |  |
| CC(C)(C)C(=O)CC(=O)C(F)(F)C(F)(F)C(F)(F)F | inactive |  |
| O=C(O)C(F)(F)C(F)(F)C(F)(F)F | inactive |  |
| OCC(F)(F)C(F)(F)C(F)(F)F | inactive |  |
